The whole screen tested about 290,000 compounds, of which about 370 (0.13%) were called active.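 Rule for the calls: active = spots per cell inhibited over 60%, with over 100 cells counted and total cytoplasm intensity under 500,000; inconclusive = wells with under 100 cells, flagged as likely toxic; inactive = the rest.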 Only a selection was taken, and actives are over-represented in it overall. Entries with a potency or affinity are not part of this list.
Target: G-protein coupled receptor 55 (Homo sapiens) (UniProt Q9Y2T6)
Assay: inhibition of LPI-stimulated GPR55 beta-arrestin translocation – imaging, U2OS, beta-arrestin-GFP, LPI agonist, primary screen (AID 2013);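 note: U2OS cells stably carrying GPR55 and arrestin-GFP stimulated by 5 µM LPI near EC80; imaged beta-arrestin-GFP aggregate spots per cell after agonist stimulation; plate controls were LPI-stimulated DMSO wells for no effect and DMSO wells without LPI for full effect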
Settings: LPI antagonism, at 10 µM, stronger effect = higher value

Chain of G-protein coupled receptor 55 (Homo sapiens) (Q9Y2T6 whole entry, looked up): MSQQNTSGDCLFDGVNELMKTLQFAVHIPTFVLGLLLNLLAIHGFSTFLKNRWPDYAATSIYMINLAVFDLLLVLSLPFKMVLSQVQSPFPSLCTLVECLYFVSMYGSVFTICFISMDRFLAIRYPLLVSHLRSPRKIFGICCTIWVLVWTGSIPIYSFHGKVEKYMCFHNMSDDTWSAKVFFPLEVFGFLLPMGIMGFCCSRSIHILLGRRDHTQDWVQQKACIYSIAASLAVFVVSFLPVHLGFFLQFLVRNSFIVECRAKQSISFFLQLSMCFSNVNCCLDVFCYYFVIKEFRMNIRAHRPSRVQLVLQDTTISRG

Structure (SMILES) | inhibition
CC(=O)c1c(O)cc(O)cc1CC(=O)O | 14.6% (inactive)
Cc1cc2c3c(c1)C1(SCC(=O)N1c1ccc(F)cc1)C(=O)N3C(C)(C)CC2C (stereo unspecified) | 26.5% (inactive)
COc1ccc(S(=O)(=O)n2nc(-c3cc(OC)c(OC)c(OC)c3)cc2N)cc1OC | -6.7% (inactive)
Cc1nc2ccccc2nc1OCc1cccc([N+](=O)[O-])c1 | 6.2% (inactive)
O=C(NC1CCN(S(=O)(=O)c2ccccc2F)CC1)c1cccnc1 | -8.1% (inactive)
CCN(C(=O)CSc1nnc(Nc2ccccc2C)s1)C1CCS(=O)(=O)C1 (stereo unspecified) | 12.3% (inactive)
COc1ccccc1Nc1nc(N)nc(-c2cc3ccccc3o2)n1 | 8.7% (inactive)
COc1ccc(NS(=O)(=O)c2ccc3nc(COc4ccc(C#N)cc4)[nH]c3c2)cc1 | 6% (inactive)
CCOc1ccccc1CNS(=O)(=O)c1ccc(-c2cnc(C3CC3)o2)cc1 | 99.5% (inactive)
CCOc1ccccc1NC(=O)Nc1ccc(Br)cn1 | 13.3% (inactive)
O=C(Nc1ccc(Nc2ccccc2)cc1)c1ccc(Cl)c([N+](=O)[O-])c1 | 12% (inactive)
COC(=O)c1cc2c(C)c(C)c3ccccn3c-2c1C(=O)OC | 12.8% (inactive)
COc1ccc(CCn2c(C)cc(C(=O)COC(=O)c3ccc(NC(=O)CC#N)cc3)c2C)cc1 | -0.8% (inactive)
CC(=O)Oc1ccc2c(c1)Oc1cc(OC(C)=O)ccc1C21OC(=O)c2ccccc21 | 9.9% (inactive)
COc1ccccc1NC(=O)COC(=O)c1ccccc1C(=O)N1CCN(c2ccccc2)CC1 | -1.1% (inactive)
CS(=O)(=O)CCC(C(=O)OCC(=O)c1ccc(Cl)cc1)N1C(=O)c2ccccc2C1=O (stereo unspecified) | -0.1% (inactive)
CCn1c(=N)c(C(=O)OC)cc2c(=O)n3ccccc3nc21 | -3.4% (inactive)
COc1ccc(C(=O)NC(Oc2ccccc2)C(Cl)(Cl)Cl)cc1 (stereo unspecified) | -6.6% (inactive)
COc1ccccc1NS(=O)(=O)c1cc(NC(=O)CC(C)(C)C)ccc1N1CCOCC1 | 6.1% (inactive)
CCCN1CNC(=S)N(c2ccccc2OC)C1 | 10% (inactive)
CCOc1ccccc1NC(=O)NCc1ccco1 | 11.3% (inactive)

Structure (SMILES) | inhibition
CCOC(=O)c1nc(Nc2ccccc2)c2ccccc2n1 | -3.5% (inactive)
Cc1ccc(-c2noc(CCC(=O)N(C)c3ccccc3C)n2)cc1 | -2.6% (inactive)
N#CC(C#N)=C1C=C2C=C(N3CCCCCC3)CCC2CC1 (stereo unspecified) | 23.3% (inactive)
COCCNC(=O)c1cc2c(s1)-c1ccc(Cl)cc1SC2 | -8.6% (inactive)
O=C(CSc1nc2ccccc2s1)N1CCCCC1 | 7.6% (inactive)
S=C(Nc1ccccc1Oc1ccccc1)Nc1cccc(Cl)c1Cl | -5.2% (inactive)
Cc1cc(NC(=O)CSc2nnc(C)o2)no1 | 4.5% (inactive)
COc1ccc(CN2C(=O)/C(=C/c3ccc(-c4ccc(Cl)c(C(=O)O)c4)o3)SC2=S)cc1 | 34.2% (inactive)
COc1ccc(S(=O)(=O)N(CC(=O)N2CCCCCC2)c2ccccc2OC)cc1 | 9.8% (inactive)
COCCCNC(=O)c1ccc2c3c(onc13)-c1ccccc1C2=O | 84.1% (active)
CCN(CC)CCN(C(=O)c1ccc2c(c1)OCCO2)c1nc2cc(C)cc(C)c2s1 | 9.6% (inactive)
COc1cc2ncc(C(=O)c3ccccc3)c(N3CCN(Cc4ccccc4)CC3)c2cc1OC | 3.4% (inactive)
COc1ccc(-c2csc(N(CC3CCCO3)C(=O)c3ccccc3)n2)cc1 (stereo unspecified) | 0.7% (inactive)
CCCCCCCCOC(=O)CCc1c(C)[nH]c(=S)[nH]c1=O | -16.9% (inactive)
COC(=O)C1=C(C)N(Cc2ccccc2)C(=O)/C1=C\c1ccco1 | 2.2% (inactive)
Cc1ncsc1CCOC(=O)c1ccc(N2CCOCC2)c([N+](=O)[O-])c1 | -11% (inactive)
O=C(NCc1ccccn1)c1ccc(Cl)c(S(=O)(=O)N2CCCCCC2)c1 | 21.3% (inactive)
CSc1nnc(-c2sccc2OCc2ccc(C)cc2)n1C | 28.1% (inactive)
COC(=O)c1cc(NC(=O)Cc2ccc(OC)c(OC)c2)cc(C(=O)OC)c1 | 11% (inactive)
CN(C)S(=O)(=O)c1ccc(N)c([N+](=O)[O-])c1 | 16.6% (inactive)
Cc1ccc(NC(=O)CN(C)C(=O)CCOc2cccc(C)c2)cc1 | 7.3% (inactive)

Structure (SMILES) | inhibition
CCCN1Cc2cccc(C(=O)N3CCN(c4ccc(F)cc4)CC3)c2C1=O | 2.2% (inactive)
Cc1cc(C(=O)Cn2nc(C(=O)O)c3ccccc3c2=O)c(C)n1C1CC1 | 3.9% (inactive)
O=C(Cn1c(=O)c2cccn2c2cccnc21)N1CCN(c2ccc(Cl)cc2)CC1 | -2.4% (inactive)
Cc1nn(C(C)(C)C)c(OC(=O)c2ccc(Br)o2)c1Sc1ccccc1 | -4.1% (inactive)
C1CN(c2nc(N3CCOCC3)nc(N3CCOCC3)n2)CCO1 | 8.7% (inactive)
CC(=O)N(c1ccccc1)C1CCCC1 | 3.9% (inactive)
c1ccc(Nc2nc(NCc3ccco3)c3ccccc3n2)cc1 | 73.7% (active)
N=c1c2c(ncn1Cc1ccco1)Oc1ccc3ccccc3c1C2c1ccccc1 (stereo unspecified) | 17.8% (inactive)
O=C(O)c1cc2c(cc1NC(=O)c1ccccc1OC(F)F)OCCCO2 | -0.6% (inactive)
O=C(O)c1cccc(N2C(=O)/C(=C/c3ccc([N+](=O)[O-])cc3)C=C2c2ccccc2)c1 | -16.1% (inactive)
O=C1NC2(CCCCCC2)N=C1c1ccc(Br)cc1 | 2.5% (inactive)
COC(=O)c1ccccc1SCc1csc(C)n1 | 5.7% (inactive)
Cc1ccc(OCC(=O)N2c3ccccc3NC(=O)C2(C)C)c([N+](=O)[O-])n1 | 6.9% (inactive)
CCC(=O)NC(c1ccccc1)c1c(OC(C)=O)ccc2ccccc12 (stereo unspecified) | 9.1% (inactive)
COc1ccc(CN(CCC#N)C(=S)NC(=O)c2ccccc2)cc1 | 21.1% (inactive)
CC(C)c1nnc(NC(=O)CCC(=O)NCc2ccccc2Cl)s1 | 13% (inactive)
CCOC(=O)c1c(NC(=O)c2cccnc2)sc(C)c1C | -12.1% (inactive)
CCCS(=O)(=O)N1CCCC(C(=O)Oc2ccc(C)c(C)c2)C1 (stereo unspecified) | -6.5% (inactive)
O=C1c2ccccc2C(=O)C2OC12 (stereo unspecified) | 12.7% (inactive)
